What all share (assay): NCI-60 one-dose screen, 48 h (100 = growth as untreated, 0 = no growth, -100 = all killed)
Holding throughout (conditions): 10 µM unless noted

The subject of test [1] is NCI-H23 lung.
Test [2] deals with NCI-H226 lung.
Test [3] concerns NCI-H322M lung.
Test [4] concerns HOP-62 NSCLC.
Test [5] relates to NCI-H460 lung.
In test [6] the test system is NCI-H522 lung.
Test [7] concerns A549/ATCC NSCLC.
Test [8] relates to 786-0 renal.
Test [9] has as its system DU-145 prostate.
Test [10] deals with K-562 leukemia.
The test system of test [11] is MALME-3M melanoma.
Test [12] has as its system MDA-MB-231 breast.
The subject of test [13] is RXF 393 renal.
The subject of test [14] is SF-268 CNS.
The test system of test [15] is SF-539 CNS.
The test system of test [16] is UACC-257 melanoma.
Test [17] deals with M14 melanoma.
Test [18] has as its system COLO 205 colon.
Test [19] relates to SF-295 CNS.
Test [20] deals with HOP-92 NSCLC.

The panel holds about 83,000 compounds, 20% with a hit somewhere; the sample as a whole holds those more often.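 Treatment: one concentration, 48 hours, 96-well format. Scoring: percent growth, with anything below 10 considered active.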 Unmarked numbers belong to inactive results. Activity calls are given as the source filed them.

With `C#CC[C@@H]1C[C@]2(C)[C@H]3CC[C@@H]4[C@H]5C(C(=C)C)CC[C@]5(C(=O)NCCN(CCN)CCN)CC[C@@]4(C)[C@]3(C)CC[C@H]2C(C)(C)[C@H]1OC(C)=O` (stereo partly drawn), the growth is 77.3% in [1]; 65.9% in [2]; 71.4% in test [3]; 83.3% in test [4]; 81.8% in [5]; 61.7% in [6]. For the same molecule, the growth in test [7] was 53.4%; in [8], 90.3%; in [9] it was 95.1%; in [10], 2.56% (active); in [11], 85.7%; in test [12], 33%. Besides, the growth is -66.1% (active) in test [13]; 87.6% in test [14]; 95.2% in test [15]; 109% in [16]; 91.3% in test [17].

For `CC(C)=CCC[C@H](C)c1ccc(C)c2c1OCN(CCO)C2`, the growth in [1] is 81.7%; in test [2] it was 91.2%; in test [3] it was 104%; in test [4], 80.4%; in test [5], 96%; in test [6] it was 78.1%. In addition, the growth is 82.4% in test [7]; 61% in test [8]; 119% in test [18]; 77.7% in test [10]; 89.5% in test [11]; 88.8% in test [12]. Moreover, the growth in test [13] is 52.4%; in test [19], 98.6%; in test [15], 88.2%; in test [16], 92.3%; in test [17], 90.9%.

Consider `COc1cc(C2CC(c3ccc(Nc4ccnc5cc(Cl)ccc45)cc3)=NN2c2ccccc2)cc(OC)c1OC` (stereo not drawn), for which the growth in test [1] was 84.4%; in test [2] it was 83.6%; in [3], 91.2%; in test [4], 72.8%; in [5], 68.9%; in test [6], 53%. Further, the growth in test [7] is 64.6%; in test [8] it was 76.1%; in test [18], 74.1%; in test [9] it was 79.1%; in test [10], 19.1%; in test [11], 45.6%. Moreover, the growth in test [12] is 77.5%; in test [13] it was 76.3%; in [14] it was 70.6%; in test [19], 57.7%; in test [15] it was 77%; in [16], 84.7%. For the same molecule, in test [17], the growth is 55.5%.

Consider `CC(=O)OC1Oc2ccccc2-c2oc3nc(=N)n(C)c-3cc21` (stereo not drawn), for which the growth in test [1] was 103%; in [2], 117%; in test [3], 123%; in test [4], 91.9%; in test [5] it was 112%; in [6] it was 98.1%. Moreover, the growth in test [7] was 119%; in test [8], 103%; in test [18], 119%; in test [9], 191%; in [10], 94.9%; in [11], 119%. Besides, the growth in [12] was 112%; in test [13] it was 144%; in [14], 251%; in test [19], 125%; in test [15] it was 102%; in test [16] it was 113%. The growth in test [17] is 98.7%.

As to `CCCCCCCCCCCC1=NC(C)(C)CN1C(C)(C)CO`, the growth in test [1] is 59.5%; in [2], 94.8%; in test [3], 92.6%; in [4] it was 60.4%; in [5] it was 28.2%; in test [6], 47.5%. In addition, the growth in test [7] was 68.8%; in [8], 71.6%; in test [18], -81.4% (active); in test [10], 57.6%; in test [11], 62.7%; in [12], 57.7%. Moreover, the growth in [13] was 56.3%; in [14], 69.1%; in test [19], 90.3%; in [15], 57.9%; in test [16], -23.4% (active); in [17], -84.4% (active).

Turning to `Fc1ccc2c(CN3CCO[C@H](COc4cccc(Cl)c4)C3)c[nH]c2c1`, the growth in [1] is 75.5%; in test [2] it was 64.9%; in test [3], 74.6%; in test [4] it was 22%; in test [5], 30.2%; in [6], 36.3%. Also, the growth in [7] was 44.4%; in test [8], 27.2%; in [18] it was 69.1%; in [9] it was 42.6%; in test [10], 32.1%; in test [11], 81.9%. The growth in test [12] was 66.8%; in test [13] it was 82.9%; in test [14] it was 81.1%; in test [19] it was 41.1%; in test [15], 56.7%; in test [16], 53.6%. Also, in test [17], the growth is 54.4%.

As for `COC(=O)c1cc2oc(/C=N/NC(=O)c3cc4oc(-c5cccc(C(F)(F)F)c5)cc4[nH]3)cc2n1Cc1ccccc1`, the growth in test [1] was 93.1%; in test [2], 109%; in [3], 88%; in test [4], -2.75% (active); in test [5], 107%; in [20], 78.1%. The growth in test [6] was 97.4%; in test [7], 20.6%; in test [9], 111%; in test [10] it was 91.3%; in [11] it was 6.57% (active); in [12], 104%. The growth is 84.8% in test [14], 92.4% in test [15], -29.3% (active) in test [16] and 121% in test [17].

Consider `O=C1OCC2=C1C(c1cccc(Br)c1)c1cc3c(cc1N2CCO)OCCO3` (stereo not drawn), for which the growth in test [1] was 27.5%; in test [2] it was -4.52% (active); in [3], 35%; in test [4] it was 28.7%; in [5], 0.468% (active); in test [6] it was -11.5% (active). The growth was 13.5% in test [7]; 21.8% in [8]; -24.5% (active) in [18]; -30.9% (active) in test [9]; 17.5% in [10]; -21.5% (active) in [12]. The growth in test [13] was 38.2%; in test [14], 19%; in test [19], -4.99% (active); in test [15], 0.257% (active); in test [16], 49%; in [17], 14.6%.

The values above are taken from PubChem BioAssay (NCI).
